From PubChem BioAssay (Tox21)
Results filed as inconclusive are left out. Active and inactive are the calls of the source. The call rests on the fitted dose curve; in most records, active means well fitted inhibition curve with a large enough effect in the repeat runs; inconclusive means weak or mixed curves, or effect the other way; inactive means no such curve, though single readings can be large or run the other way.

target: Nuclear receptor subfamily 1 group I member 3 (Homo sapiens) (UniProt Q14994); experiment: qHTS assay to identify small molecule antagonists of the constitutive androstane receptor (CAR) signaling pathway (AID 1224838); details: HepG2-CYP2B6-hCAR luciferase, CITCO-stimulated, 24 h; series mostly up to 92.4 µM; activity, negative = inhibition: at the top concentration; further: nearly all actives have a fitted effect of over 40% in size
Summary of the method: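 HepG2 cells stably co-transfected with hCAR and a CYP2B6-2.2kb luciferase reporter were seeded 4 h before compound addition at 15 concentrations. Cells were stimulated with 50 nM CITCO (final) for 24 h at 37 C; luciferase luminescence was then read.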
On the % scale 0 is the no-effect control and ±100 the full control effect; potency means the concentration at half of the fitted maximal effect.

Nuclear receptor subfamily 1 group I member 3 (Homo sapiens), sequence (Q14994 whole entry, looked up): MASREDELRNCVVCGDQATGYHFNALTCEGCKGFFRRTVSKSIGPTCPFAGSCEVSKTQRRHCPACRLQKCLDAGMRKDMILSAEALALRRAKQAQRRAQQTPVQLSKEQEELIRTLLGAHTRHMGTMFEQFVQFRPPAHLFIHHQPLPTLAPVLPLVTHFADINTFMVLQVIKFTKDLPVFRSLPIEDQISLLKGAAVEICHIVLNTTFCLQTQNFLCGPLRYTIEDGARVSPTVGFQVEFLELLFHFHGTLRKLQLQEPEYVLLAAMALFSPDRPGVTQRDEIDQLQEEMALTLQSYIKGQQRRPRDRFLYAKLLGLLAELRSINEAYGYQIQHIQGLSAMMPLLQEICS

Compound | activity, negative = inhibition | Potency
CCOC(=N)CC(=O)OCC | 0.581% (inactive) | 
CCOC(=O)C(C)Oc1ccc(Oc2nc3ccc(Cl)cc3o2)cc1 (stereo unspecified) | 46.7% (inactive) | 
CC(C)(CCl)c1ccccc1 | -4.86% (inactive) | 
CCCOc1ccc(S(=O)(=O)N2CCN(CC)CC2)cc1-c1nc2c(CC)n(Cc3ccccn3)nc2c(=O)[nH]1 | 24.4% (inactive) | 
Nc1ccc(S(=O)(=O)O)cc1 | -8.51% (inactive) | 
CC(C)c1nnc2ccc(-c3ocnc3-c3cc(F)ccc3F)cn12 | -2.17% (inactive) | 
Cc1nccn1-c1ccc(Sc2cccc(C3(C(N)=O)CCOCC3)c2)cc1 | 12.1% (inactive) | 
Cc1cc(O)c2c(O)c3c(O)cccc3cc2c1 | 292% [at 42.5 µM] (inactive) | 
CC(=O)Oc1ccc2c(c1)CC[C@@H]1[C@@H]2CC[C@]2(C)[C@@H](O)CC[C@@H]12 | 46.1% [at 42.5 µM] (inactive) | 
N#C/C(=C1/SC[C@@H](c2ccc(Cl)cc2Cl)S1)n1ccnc1 | 265% [at 42.5 µM] (inactive) | 
O=C(O)Cc1ccc(-c2ccccc2)cc1 | 12.9% [at 42.5 µM] (inactive) | 
NCC1CCCC(CN)C1 (stereo unspecified) | -0.474% (inactive) | 
O=C(c1ccc(O)cc1)c1ccc(Cl)cc1 | 196% (inactive) | 
O=C(O)c1ccccc1NCCc1ccccc1 | 95.4% [at 42.5 µM] (inactive) | 
COCCOC(=O)C1=C(C)NC(C)=C(C(=O)OC/C=C/c2ccccc2)C1c1cccc([N+](=O)[O-])c1 (stereo unspecified) | 120% [at 42.5 µM] (inactive) | 
CCOC(=O)c1ccccc1OC | 5.37% (inactive) | 
C1COCO1 | -13.7% (inactive) | 
Cc1ccc(/C=N/n2c(-c3ccccc3)csc2=S)cc1 | 172% [at 42.5 µM] (inactive) | 
Cc1ccc(Nc2nccc(N(C)c3ccc4c(C)n(C)nc4c3)n2)cc1S(N)(=O)=O | -0.863% [at 42.5 µM] (inactive) | 
CCOC(=O)[C@@H](C)Oc1ccc(Oc2nc3ccc(Cl)cc3o2)cc1 | 44.2% (inactive) | 
CO[C@@]12[C@H](COC(N)=O)C3=C(C(=O)C(C)=C(N)C3=O)N1C[C@@H]1N[C@@H]12 |  | 750 nM (active)
